In PubChem BioAssay (NCI) one finds growth inhibition data, which are given here for seven compounds.

Test [1] is described as follows: NCI Yeast Anticancer Drug Screen. Data for the rad50 strain (AID 155).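 Note: 0% = growth of vehicle-only cultures of the same strain.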 The note with it: S. cerevisiae rad50 strain growth inhibition, stronger effect = higher value. In outline: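 Yeast carrying a defined DNA repair defect were exposed to test compounds, and growth was compared with vehicle-treated controls to give percent inhibition.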
A short description of test [2]: NCI Yeast Anticancer Drug Screen. Data for the mec2-1 strain (AID 157). The note with it: S. cerevisiae mec2-1 strain, stronger effect = higher value. In outline: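 Growth inhibition is read against vehicle-treated controls after compound exposure of the mec2-1 yeast strain, which is defective in DNA damage repair or cell cycle control.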
Test [3] is described as follows: NCI Yeast Anticancer Drug Screen. Data for the sgs1 mgt1 strain (AID 161).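 Note: 0% = growth of cultures given vehicle only.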 The note with it: S. cerevisiae sgs1 mgt1 strain, stronger effect = higher value. In outline:
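Growth of a repair-deficient yeast mutant was monitored after compound treatment and expressed as inhibition relative to vehicle-treated cultures.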

Test [4] can be described thus: NCI Yeast Anticancer Drug Screen. Data for the cln2 rad14 strain (AID 165).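 Note: 0% = growth equal to vehicle treated cultures.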 The note with it: S. cerevisiae cln2 rad14 strain, stronger effect = higher value. The method, boiled down: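 Growth inhibition, relative to vehicle-treated controls, is the read-out. The test organism is a yeast strain with defined genetic alterations, cln2 rad14.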
Test [5] is described as follows: NCI Yeast Anticancer Drug Screen. Data for the bub3 strain (AID 167). As to conditions: S. cerevisiae bub3 mutant strain, stronger effect = higher value. In outline: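 Compounds were applied to a genetically altered yeast strain carrying a cell-cycle control defect. Growth inhibition was scored against vehicle-treated controls.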
Test [6] is described as follows: NCI Yeast Anticancer Drug Screen. Data for the mlh1 rad18 strain (AID 175). The note with it: S. cerevisiae mlh1 rad18 strain growth inhibition, stronger effect = higher value. The method, boiled down: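 Cells of a genetically altered yeast strain, deficient in DNA damage repair, were treated with compound. Their growth was then compared with that of vehicle-treated cultures to give inhibition.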

Where [7] appears, read: at 5.0 µM (retest, dose inferred, filed as 0.5).
Setting [8] is: at 50.0 µM (retest, dose inferred, filed as 5.0).

“And” between values parts separate entries of the source, which are not always exact repeats. Identical values can stand only once. Compounds without any hit were thinned out: in the full panel of roughly 79,000, 15% have a hit. More than one record can exist for a structure, and the calls need not agree. The source made the active and inactive calls. Cut-off read from the data, not from the text of the source: active = growth inhibition above about 70%; inactive = the rest.

In the case of `Cc1ccc(N=P(c2ccccc2)(c2ccccc2)c2ccccc2)cc1.[I][Hg][I]`, the growth inhibition in test [1] (setting [7]) is 99% (active); in test [1] (setting [8]), 99% (active); in test [1] (at 50.0 µM), 94.7% (active); in test [2] (setting [7]), 100% (active); in test [2] (setting [8]) it was 100% (active); in test [2] (at 50.0 µM), 99.7% (active). The growth inhibition in test [3] (setting [7]) is 100% (active); in test [3] (setting [8]) it was 99% (active); in test [3] (at 50.0 µM), 98.9% (active); in test [4] (setting [7]), 99% (active); in test [4] (setting [8]), 99% (active); in test [4] (at 50.0 µM), 99% (active). Further, the growth inhibition in test [5] (setting [7]) is 99% (active); in test [5] (setting [8]) it was 98% (active); in test [5] (at 50.0 µM), 98.3% (active); in test [6] (setting [7]), 99% (active); in test [6] (setting [8]), 99% (active); in test [6] (at 50.0 µM), 99.3% (active).
As to `[Cl][Hg][Cl].c1cnccn1`, the growth inhibition in test [1] (setting [7]) is 39% (inactive); in test [1] (setting [8]), 97% (active); in test [1] (at 50.0 µM), 92.2% (active); in test [2] (setting [7]) it was 40% (inactive); in test [2] (setting [8]), 98% (active); in test [2] (at 50.0 µM) it was 93.8% (active). Moreover, the growth inhibition in test [3] (setting [7]) is 99% (active); in test [3] (setting [8]), 99% (active); in test [3] (at 50.0 µM), 94.3% (active); in test [4] (setting [7]), 80% (active); in test [4] (setting [8]) it was 97% (active); in test [4] (at 50.0 µM) it was 93.2% (active). Further, the growth inhibition in test [5] (setting [7]) was 99% (active); in test [5] (setting [8]), 99% (active); in test [5] (at 50.0 µM) it was 93.2% (active); in test [6] (setting [7]) it was 32% (inactive); in test [6] (setting [8]) it was 99% (active); in test [6] (at 50.0 µM), 93% (active).
Take `O=[N+]([O-])c1cc([N+](=O)[O-])c(Cl)cc1F`: the growth inhibition in test [1] (setting [7]) was 99% (active); in test [1] (setting [8]) it was 99% (active); in test [1] (at 50.0 µM), 81% (active); in test [2] (setting [7]), 99% (active); in test [2] (setting [8]) it was 99% (active); in test [2] (at 50.0 µM) it was 59.7% (inactive). Further, the growth inhibition was 99% (active) in test [3] (setting [7]); 99% (active) in test [3] (setting [8]); 78.2% (active) in test [3] (at 50.0 µM); 98% (active) in test [4] (setting [7]); 99% (active) in test [4] (setting [8]); -3.25% (inactive) in test [4] (at 50.0 µM). Moreover, the growth inhibition in test [5] (setting [7]) was 99% (active); in test [5] (setting [8]), 99% (active); in test [5] (at 50.0 µM), 87.5% (active); in test [6] (setting [7]) it was 99% (active); in test [6] (setting [8]), 99% (active); in test [6] (at 50.0 µM), 98.6% (active).
With `CC(C)=[CH][Sb]([Br])([CH]=C(C)C)([CH]=C(C)C)[CH]=C(C)C`, the growth inhibition is -1% (inactive) in test [1] (setting [7]); 11% (inactive) in test [1] (setting [8]); 50.8% (inactive) in test [1] (at 50.0 µM); -4% (inactive) in test [2] (setting [7]); 17% (inactive) in test [2] (setting [8]); 33.7% (inactive) in test [2] (at 50.0 µM). Also, the growth inhibition in test [3] (setting [7]) is -4% (inactive); in test [3] (setting [8]), 14% (inactive); in test [3] (at 50.0 µM) it was 18.9% (inactive); in test [4] (setting [7]), -8% (inactive); in test [4] (setting [8]), 3% (inactive); in test [4] (at 50.0 µM), -17.4% (inactive). Also, the growth inhibition in test [5] (setting [7]) was 11% (inactive); in test [5] (setting [8]) it was 13% (inactive); in test [5] (at 50.0 µM) it was 30.7% (inactive); in test [6] (setting [7]) it was -7% (inactive); in test [6] (setting [8]), 12% (inactive); in test [6] (at 50.0 µM), 24.4% (inactive).
With `COc1ccc2c3c1OC1C(=O)C4CC5(c6c(O)ccc(O)c64)C(C2)N(C)CCC315` (stereo unspecified), the growth inhibition in test [1] (setting [7]) was -6% (inactive); in test [1] (setting [8]) it was 99% (active); in test [1] (at 50.0 µM), 98.5% (active); in test [2] (setting [7]), -2% (inactive); in test [2] (setting [8]) it was 92% (active); in test [2] (at 50.0 µM), 99% (active). In addition, the growth inhibition in test [3] (setting [7]) is -6% (inactive); in test [3] (setting [8]) it was 99% (active); in test [3] (at 50.0 µM), 99.1% (active); in test [4] (setting [7]), -14% (inactive); in test [4] (setting [8]) it was 98% (active); in test [4] (at 50.0 µM), 98.1% (active). The growth inhibition is -3% (inactive) in test [5] (setting [7]); 99% (active) in test [5] (setting [8]); 98.5% (active) in test [5] (at 50.0 µM); 13% (inactive) in test [6] (setting [7]); 99% (active) in test [6] (setting [8]); 99% (active) in test [6] (at 50.0 µM).
On to `CCCCCC(Cn1ccnc1)c1ccc(Cl)cc1Cl` (stereo unspecified), for which the growth inhibition in test [1] (setting [7]) was 72% (active); in test [1] (setting [8]) it was 95% (active); in test [1] (at 50.0 µM), 99.5% (active); in test [2] (setting [7]), 50% (inactive); in test [2] (setting [8]), 94% (active); in test [2] (at 50.0 µM), 99% (active). The growth inhibition was 69% (inactive) in test [3] (setting [7]); 97% (active) in test [3] (setting [8]); 99.4% (active) in test [3] (at 50.0 µM); 72% (active) in test [4] (setting [7]); 98% (active) in test [4] (setting [8]); 99.7% (active) in test [4] (at 50.0 µM). In addition, the growth inhibition in test [5] (setting [7]) was 72% (active); in test [5] (setting [8]) it was 99% (active); in test [5] (at 50.0 µM), 99.8% (active); in test [6] (setting [7]), 72% (active); in test [6] (setting [8]) it was 100% (active); in test [6] (at 50.0 µM) it was 99.6% (active).
With `c1ccc(-c2ccccn2)nc1`, the growth inhibition in test [1] (setting [7]) is -4% (inactive) and 2% (inactive); in test [1] (setting [8]) it was 76% (active) and 90% (active); in test [1] (at 50.0 µM) it was 79.8% (active) and 81.1% (active); in test [2] (setting [7]) it was 0% (inactive) and 1% (inactive); in test [2] (setting [8]), 53% (inactive) and 61% (inactive); in test [2] (at 50.0 µM) it was 70.9% (active) and 55.6% (inactive). For the same compound, the growth inhibition in test [3] (setting [7]) was 8% (inactive) and -2% (inactive); in test [3] (setting [8]) it was 74% (active) and 75% (active); in test [3] (at 50.0 µM) it was 66% (inactive) and 77.8% (active); in test [4] (setting [7]), 4% (inactive) and -5% (inactive); in test [4] (setting [8]), 61% (inactive) and 51% (inactive); in test [4] (at 50.0 µM), 29.1% (inactive) and 21.4% (inactive). The growth inhibition is -23% (inactive) and 0% (inactive) in test [5] (setting [7]); 87% (active) and 86% (active) in test [5] (setting [8]); 82.5% (active) and 64.2% (inactive) in test [5] (at 50.0 µM); -3% (inactive) and 2% (inactive) in test [6] (setting [7]); 85% (active) and 84% (active) in test [6] (setting [8]); 68% (inactive) and 75.9% (active) in test [6] (at 50.0 µM).
